High-throughput results (PubChem)
Only some compounds are listed: those with a hit (about 3.5% of all), similar ones and a draw of the others.
TEAD-YAP block – TEAD-YAP interaction inhibition, primary screen, TEAD-YAP interaction inhibitor project, luminescence, HEK-TIYL cells. TEAD-Gal4/YAP UAS-luciferase luminescence. inhibition, % at 9.12 µM. 1.4% of 640,000 active. AID 1259422, 2018; in the data active means inhibition above about 32%;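 further: 0% = median of test compound wells and 100% = reference inhibitor wells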
MITF primary – MITF inhibitors, primary screen, biochemical, AlphaScreen, human. 0.91% of 650,000 active. Microphthalmia-associated transcription factor (Homo sapiens), O75030. AlphaScreen MITF homodimerization, bead proximity signal. inhibition, % at 2.6 µM; in the data active means inhibition above about 50%;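 further: 0% = vehicle wells with protein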
GPR151 activ – activators of human GPR151, primary screen, cell-based, PathHunter beta-arrestin, luminescence; G-protein coupled receptor 151 (Homo sapiens), Q8TDV0; PathHunter beta-arrestin GPR151 cells; activation, % at 11.2 µM; 1% of 650,000 active; in the data active means activation above about 4.9%;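 further: 0% = median of compound wells and 100% = cells with positive control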
FBW7 activator – FBW7 E3 ligase activators, primary screen, biochemical, AlphaScreen, human; F-box/WD repeat-containing protein 7 (Homo sapiens), Q969H0; AlphaScreen FBW7–phospho-cyclin E peptide binding, activator screen; normalized activity (activation), % at 26.1 µM; 0.13% of 650,000 active; AID 1259310, 2017; in the data active means normalized activity above about 1.9%;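 further: purified mutant Fbw7 with reduced substrate affinity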
GPR151 confirm – GPR151 activators, triplicate retest, confirmation, cell-based, PathHunter beta-arrestin, luminescence. shares compounds with GPR151 activ. GPR151 PathHunter beta-arrestin cells, 90 min; % of EA-reagent control over plate median. activation, % at 11.2 µM. 6,700 tested, under 10 active. AID 1508609, 2020;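 active means mean percent activation across replicates above the confirmation screen cutoff of 4.91%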
GPR119 counter – GPR119 activators in beta-arrestin cells, counter-screen for GPR151 activator project, cell-based, PathHunter beta-arrestin, luminescence, triplicate; 0.3% of 6,700 active; activation, % at 11.2 µM; 90 min; 0 = compound-well median, 100 = enzyme-acceptor control; AID 1508611, 2020; shares compounds with GPR151 activ;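 active means mean percent activation in the counterscreen above 29.09%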;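 further: counterscreen on off-target GPR119 to flag nonselective hits from the GPR151 activator screen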
Target sequence (Q8TDV5 whole entry, looked up): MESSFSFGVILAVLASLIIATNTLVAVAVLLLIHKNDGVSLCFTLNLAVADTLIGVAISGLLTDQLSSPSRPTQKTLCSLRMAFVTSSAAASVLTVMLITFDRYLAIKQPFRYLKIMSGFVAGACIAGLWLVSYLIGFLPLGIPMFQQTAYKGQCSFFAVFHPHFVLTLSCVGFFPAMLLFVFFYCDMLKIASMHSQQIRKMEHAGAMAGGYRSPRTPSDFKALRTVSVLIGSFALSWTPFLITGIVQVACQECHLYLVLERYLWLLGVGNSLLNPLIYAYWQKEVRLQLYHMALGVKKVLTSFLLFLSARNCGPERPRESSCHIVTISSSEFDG
* = called active by the depositor; ! = a repeat was not active.

How did O=C1/C(=C/c2c(Cl)cccc2Cl)N2CCC1CC2 do in these assays?
TEAD-YAP block: 12; MITF primary: 15; GPR151 activ: -1; FBW7 activator: 0

What do the screens show for `CCCSc1nc2ccccc2c(=O)n1-c1cccc(C)c1`?
TEAD-YAP block: -9; MITF primary: 8; GPR151 activ: 0; FBW7 activator: 0

What do the screens show for `OC1/C(=C/c2cccc(OCc3ccccc3)c2)N2CCC1CC2` (stereo not given)?
TEAD-YAP block: -37; MITF primary: 5; GPR151 activ: 5.9*; FBW7 activator: 0; GPR151 confirm: 0; GPR119 counter: 4

How did O=C(c1ccccc1)C1NC1c1ccc(Br)cc1 (stereo not given) do in these assays?
TEAD-YAP block: -9; MITF primary: 21; GPR151 activ: -1; FBW7 activator: 2

Results for Cc1nn(Cc2ccccc2)c(C)c1C=O ?
TEAD-YAP block: -9; MITF primary: -2; GPR151 activ: 5.1*; FBW7 activator: 0; GPR151 confirm: 0; GPR119 counter: -1

How did CS(=O)(=O)c1ccc(N2CCNCC2)c(N)c1 do in these assays?
TEAD-YAP block: 5; MITF primary: 13; GPR151 activ: -1; FBW7 activator: 0

Results for CC1=C(C(=O)OC(C)C)C2(C(=O)Nc3ccc(Br)cc32)C(C#N)=C(N)O1 (stereo not given) ?
TEAD-YAP block: 5; MITF primary: 19; GPR151 activ: 14*; FBW7 activator: 0; GPR151 confirm: 0; GPR119 counter: -6

What do the screens show for `CCCOc1ccccc1C1SCC(=O)Nc2c1c(=O)[nH]n2C(C)CC` (stereo not given)?
TEAD-YAP block: 1; MITF primary: 10; GPR151 activ: 0; FBW7 activator: 0

How did O=C(Nc1ccc(Cl)cc1C(=O)c1ccccc1)c1cccc(Oc2ccccc2)c1 do in these assays?
TEAD-YAP block: 1; MITF primary: -5; GPR151 activ: 0; FBW7 activator: 0

Results for COc1ccc(Cc2nccc3cc(OC)c(OC)cc23)cc1OC ?
TEAD-YAP block: 4; MITF primary: 6; GPR151 activ: 5.8*!; FBW7 activator: 0; GPR151 confirm: 2; GPR119 counter: 13

How did O=C(Cc1ccsc1)N1CCCC(N2CCOCC2)C1 (stereo not given) do in these assays?
TEAD-YAP block: -2; MITF primary: 11; GPR151 activ: 5.8*; FBW7 activator: 0; GPR151 confirm: 0; GPR119 counter: 4

How did C=CCOc1ccccc1/C=C/[N+](=O)[O-] do in these assays?
TEAD-YAP block: -1; MITF primary: -5; GPR151 activ: 7.3*; FBW7 activator: 0; GPR151 confirm: 0; GPR119 counter: 6

How did CC1CCC(c2nnnn2-c2cccc(Cl)c2)(N(C)C)CC1 (stereo not given) do in these assays?
TEAD-YAP block: -12; MITF primary: -3; GPR151 activ: 1; FBW7 activator: 0

Results for CCOc1ccccc1N1CCN(Cc2cccnc2)CC1 ?
TEAD-YAP block: 5; MITF primary: 40; GPR151 activ: 5.5*; FBW7 activator: 0; GPR151 confirm: 0; GPR119 counter: 11
